Data from PubChem BioAssay (NCI).
This is part of a sample that, as a whole, favours compounds with a hit. Of some 79,000 tested, about 15% had one in any assay. A number with no mark means an inactive call. Calls of active or inactive are those of the source. Cut-off read from the data, not from the text of the source: active = growth inhibition above about 70%; inactive = the rest.

Tests used:
[1] = NCI Yeast Anticancer Drug Screen. Data for the rad50 strain (AID 155);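 note: 0% = growth of vehicle-only cultures of the same strain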; conditions: S. cerevisiae rad50 strain growth inhibition, hits give high values
Procedure, shortened: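 DNA repair mutant yeast, compound exposure, growth read-out; inhibition is taken relative to vehicle.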

[2] = NCI Yeast Anticancer Drug Screen. Data for the mec2-1 strain (AID 157); conditions: S. cerevisiae mec2-1 strain, hits give high values
Procedure, shortened: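 Growth inhibition is read against vehicle-treated controls after compound exposure of the mec2-1 yeast strain, which is defective in DNA damage repair or cell cycle control.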

[3] = NCI Yeast Anticancer Drug Screen. Data for the sgs1 mgt1 strain (AID 161);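 note: 0% = growth of cultures given vehicle only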; conditions: S. cerevisiae sgs1 mgt1 strain, hits give high values
Procedure, shortened: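 Compounds are added to genetically altered yeast, and growth is compared with cultures given vehicle alone to give percent inhibition.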

[4] = NCI Yeast Anticancer Drug Screen. Data for the cln2 rad14 strain (AID 165);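 note: 0% = growth equal to vehicle treated cultures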; conditions: S. cerevisiae cln2 rad14 strain, hits give high values
Procedure, shortened: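 Growth inhibition, relative to vehicle-treated controls, is the read-out. The test organism is a yeast strain with defined genetic alterations, cln2 rad14.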

[5] = NCI Yeast Anticancer Drug Screen. Data for the bub3 strain (AID 167); conditions: S. cerevisiae bub3 mutant strain, hits give high values
Procedure, shortened: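 In this screen, a yeast mutant lacking normal mitotic checkpoint function is challenged with compound. Relative growth versus vehicle gives the inhibition value.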

[6] = NCI Yeast Anticancer Drug Screen. Data for the mlh1 rad18 strain (AID 175); conditions: S. cerevisiae mlh1 rad18 strain growth inhibition, hits give high values
Procedure, shortened: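 Cells of a genetically altered yeast strain, deficient in DNA damage repair, were treated with compound. Their growth was then compared with that of vehicle-treated cultures to give inhibition.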

[7] = at 5.0 µM (retest, dose inferred, filed as 0.5)
[8] = at 50.0 µM (retest, dose inferred, filed as 5.0)

| SMILES | growth inhibition [1, 7] | growth inhibition [1, 8] | growth inhibition ([1]; at 50.0 µM) | growth inhibition [2, 7] | growth inhibition [2, 8] | growth inhibition ([2]; at 50.0 µM) | growth inhibition [3, 7] | growth inhibition [3, 8] | growth inhibition ([3]; at 50.0 µM) | growth inhibition [4, 7] | growth inhibition [4, 8] | growth inhibition ([4]; at 50.0 µM) | growth inhibition [5, 7] | growth inhibition [5, 8] | growth inhibition ([5]; at 50.0 µM) | growth inhibition [6, 7] | growth inhibition [6, 8] | growth inhibition ([6]; at 50.0 µM) |
| --- | --- | --- | --- | --- | --- | --- | --- | --- | --- | --- | --- | --- | --- | --- | --- | --- | --- | --- |
| CC1CCC(C)(C)c2cc([N+](=O)[O-])cc([N+](=O)[O-])c21 (configuration not stated) | -1% | 99% (active) | -6.5% | 0% | 99% (active) | -0.75% | -4% | 99% (active) | 26.2% | 1% | 99% (active) | -8.1% | 18% | 99% (active) | 80.2% (active) | -1% | 99% (active) | 17.9% |
| CSC(=Nc1ccccc1)NC(=O)Nc1ccc(Cl)cc1 | -8% | -11% | -1.45% | 5% | -15% | 5% | -34% | -17% | -2.1% | -18% | -17% | -31.2% | -22% | -4% | 2.55% | -7% | -5% | 3.15% |
| CCOC(=O)N/N=C/c1ccc(N(C)CCC#N)cc1 | 7% | 6% | -12% | -3% | 12% | -26.9% | -4% | 4% | 55.2% | 37% | 17% | 5.5% | 22% | 15% | 1.1% | 14% | 24% | -3.6% |
| CCC(=NCCCCCCN=C(CC)c1cc(C)cc([N+](=O)[O-])c1O)c1cc(C)cc([N+](=O)[O-])c1O.[Fe] | 10% | 46% | 80.9% (active) | -10% | 79% (active) | 72.3% (active) | 11% | 35% | 72.2% (active) | -7% | 49% | 70.5% (active) | -1% | 70% (active) | 71.7% (active) | 11% | 63% | 80.8% (active) |
| CCOC(=O)C(C)(C)Oc1ccc2c(=O)cc(-c3ccccc3)oc2c1 | -8% | 95% (active) | 85.5% (active) | -28% | 96% (active) | 93% (active) | -43% | 95% (active) | 93.4% (active) | 6% | 96% (active) | 92.5% (active) | -17% | 97% (active) | 92.5% (active) | -56% | 94% (active) | 89.9% (active) |
| CC1(C)CC(=O)C(c2ccccc2[N+](=O)[O-])=C(O)C1 | 4% | 6% | 99.6% (active) | 11% | 20% | 99.3% (active) | 4% | 8% | 69.6% | 5% | 24% | 90.3% (active) | -6% | -1% | 98.3% (active) | -2% | 7% | 99.2% (active) |
| CCC(=O)NC1=C(Cl)C(=O)c2ccccc2C1=O | 99% (active) | 99% (active) | 99.2% (active) | 100% (active) | 99% (active) | 98.2% (active) | 100% (active) | 100% (active) | 98.2% (active) | 99% (active) | 100% (active) | 86.2% (active) | 99% (active) | 99% (active) | 98.9% (active) | 99% (active) | 99% (active) | 98.5% (active) |
| Cc1ccc(N2C(=O)CCSC2=S)cc1C | -1% | 87% (active) | 97.2% (active) | 0% | 35% | 80.5% (active) | 4% | 96% (active) | 98.3% (active) | -2% | 32% | 38.9% | -5% | 77% (active) | 68.7% | -2% | 98% (active) | 95.4% (active) |
| COC(=O)c1cc(-c2ccc([N+](=O)[O-])cc2)c2c(=O)n(-c3ccccc3)[nH]c2n1 | 0% | 84% (active) | 89.8% (active) | -1% | 75% (active) | 91.1% (active) | -1% | 85% (active) | 61.1% | -3% | 77% (active) | 42.4% | -3% | 83% (active) | 50.2% | -3% | 86% (active) | 92.2% (active) |
| O=C1CNC(=O)c2cc(N=Cc3cc(Br)ccc3O)ccc2N1 | 10% | 95% (active) | 82% (active) | 8% | 98% (active) | 62% | 13% | 96% (active) | 93.5% (active) | 2% | 30% | 22.6% | -1% | 95% (active) | 43.4% | 12% | 97% (active) | 71.9% (active) |
| C/C(=N/NC(=O)Nc1ccc(N=Nc2ccccc2)cc1)c1ccccn1 | -15% | -12% | 15.2% | -7% | -5% | -10.9% | 0% | 19% | 24.8% | 33% | -16% | -4.4% | 3% | 43% | 16.4% | -9% | 15% | 28.1% |
| CCCCCCCCCCCCCCCCCC[N+]1(CC)CCCCC1 | 99% (active) | 99% (active) | 90.3% (active) | 99% (active) | 99% (active) | 91.2% (active) | 99% (active) | 99% (active) | 91.5% (active) | 99% (active) | 99% (active) | 90.2% (active) | 99% (active) | 99% (active) | 90.4% (active) | 99% (active) | 99% (active) | 89.2% (active) |
| Oc1ccc(C23CC4CC(CC(C4)C2)C3)cc1 | -148% | -135% | 38.1% | -50% | -38% | -1.75% | -56% | -46% | 2.8% | -56% | -25% | 32.8% | -69% | -66% | -26.4% | -114% | -91% | 2.1% |
| Brc1cc2c(c(Br)c1Br)C(Br)(Br)C(c1ccccc1)=N2 | 6% | 80% (active) | 73.3% (active) | 10% | 85% (active) | 58.1% | 25% | 85% (active) | 78.6% (active) | 3% | 32% | 60.4% | 1% | 90% (active) | 27.6% | 13% | 89% (active) | 75.3% (active) |
| CN=C1NS(=O)(=O)c2ccccc21 | 2% | 0% | 15.8% | 8% | 1% | -6.15% | 4% | -1% | 3.4% | 0% | 2% | 19.1% | 11% | 39% | -0.85% | 0% | 8% | -2.4% |
| O=[N+]([O-])c1ccc(-c2cccc(Cl)c2)c([N+](=O)[O-])c1 | 6% | 98% (active) | 99.3% (active) | -3% | 99% (active) | 99% (active) | 13% | 99% (active) | 99.2% (active) | -17% | 98% (active) | 91% (active) | 9% | 99% (active) | 98.8% (active) | 2% | 98% (active) | 97.9% (active) |
| COc1ccc2c(c1)[n+]([O-])c(C(N)=O)c(N)[n+]2[O-] | 23% | 100% (active) | 99.4% (active) | 14% | 100% (active) | 99.5% (active) | 17% | 99% (active) | 99.3% (active) | 31% | 98% (active) | 99.1% (active) | 40% | 99% (active) | 98.4% (active) | 42% | 99% (active) | 99.2% (active) |
| CN(O)C(=S)c1ccccc1 | 50% | 87% (active) | 91.7% (active) | 43% | 73% (active) | 93.3% (active) | 55% | 99% (active) | 92.5% (active) | 41% | 99% (active) | 89.6% (active) | 95% (active) | 99% (active) | 91.8% (active) | 36% | 67% | 86.7% (active) |
| CCN(CC)c1cccc(OC(=O)Nc2cccc(C(F)(F)F)c2)c1 | 50% | 73% (active) | 84% (active) | 37% | 73% (active) | 81.2% (active) | 42% | 80% (active) | 83.8% (active) | 28% | 64% | 82.9% (active) | 42% | 79% (active) | 87.6% (active) | 44% | 88% (active) | 83.4% (active) |
